# Screens from PubChem BioAssay.
# Sampled rows, rich in hits. Any-hit rate of the full collection: about 2.5%.
# pAkt inh: HTS Assay for Inhibitors of Akt Phophorylation: Primary Screen; 0.32% of 360,000 active; Neuro2A IGF-stimulated pAkt S473 HTRF, 20 min; active compounds read low; activity change, % for hits at 50 µM; in the data active = activity change below about -80%; inconclusive = mostly about -51% to -80%; note: % is set by controls: 0 for no effect and ±100 for the full control effect
#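 Neuro2A cells in DMEM with 0.5% FBS, overnight at 37 deg C, given compound at single 50 µM final, then IGF (6 nM final) for 20 min at 37 deg C. Lysed; phospho-Akt Ser473 by HTRF after 24 h, 665/615 ratio.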
# aSyn yeast inh: qHTS of alpha-syn Inhibitors; Potency, µM (series often up to 46.1 µM), for the others: at the highest dose growth rescue (activation), actives largely listed as activators; 0.14% of 370,000 active; AID 652106, 2013; Yeast expressing alpha-synuclein, growth rescue, BacTiter-Glo, 24 h; note: potency is the fitted concentration of half-maximal effect; % of control where 0% means no effect; nearly all actives have a fitted effect of over 65% in size
#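 Galactose-induced alpha-syn yeast (OD600=0.02, raffinose-pregrown) + pinned cpd, 24 hr, 30 deg C; growth by BacTiter-Glo luminescence. Growth restoration scores as activation.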
# Apoferritin bind: qHTS Assay for Identification of Novel General Anesthetics. apoferritin/1-aminoanthracene competitive binding, fluorescence. AID 485281, 2010. 0.074% of 350,000 active. Potency, µM (series often up to 77.5 µM), inactives show at the highest dose activity change, negative = displacement, usual class: inhibitors; note: potency is the fitted concentration of half-maximal effect; % is set by controls: 0 for no effect and ±100 for the full control effect; nearly all actives have a fitted effect of over 20% in size
# Target sequence (P02791 2-175 limits assumed): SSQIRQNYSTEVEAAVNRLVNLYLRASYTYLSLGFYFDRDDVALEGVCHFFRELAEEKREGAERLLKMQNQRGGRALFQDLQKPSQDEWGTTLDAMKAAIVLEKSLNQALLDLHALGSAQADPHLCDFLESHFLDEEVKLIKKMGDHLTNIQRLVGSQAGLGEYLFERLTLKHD
#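 Probe: 1-aminoanthracene (50% saturated, PBS). Protein: horse-spleen apoferritin, 10 uM. Incubation: 10 min, room temperature. Detection: 380 nm excitation, 535 nm emission. Analysis: normalized response, four-parameter Hill.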
# CCT chaperon mod: High-Throughput Screening for Modulators of Cytosolic Chaperonin Activity; purified chaperonin ATPase assay, HTRF ADP detection, 30 min; activity change, % (concentration not given with the values), hits read low; 0.3% of 360,000 active; AID 651819, 2012; in the data active = activity change below about -30%; note: % is set by controls: 0 for no effect and ±100 for the full control effect
#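 Enzyme 40 or 20 nM (batch-dependent) in Tris pH 7.4/KCl/MgCl2/DTT; cpd 76 uM single point; ATP 10 uM; 30 min 37 °C; Transcreener ADP HTRF detection, 30 min RT; ratio 665/615.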
# Mito fusion act: qHTS Assay for Small Molecule Inhibitors of Mitochondrial Division or Activators of Mitochondrial Fusion; S. cerevisiae fusion-defective mutant growth rescue, CellTiterGlo 48 h; Potency, µM (highest dose often 46.1 µM), inactives show at the top dose growth rescue (activation), most hits filed as activators; 0.23% of 320,000 active; note: potency is the fitted concentration of half-maximal effect; % of control where 0% means no effect; nearly all actives have a fitted effect of over 45% in size
#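 S. cerevisiae fusion-defective temperature-sensitive mutants (e.g. fzo1-1, mgm1-5) grown 48 h at 37C in YPEG (ethanol/glycerol non-fermentable) medium with 23 nl compound per well; growth rescue read as CellTiterGlo luminescence.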
# TDP-43 yeast inh: qHTS of TDP-43 Inhibitors | TDP-43 expressing yeast growth rescue, BacTiter-Glo, 24 h | AID 652104, 2013 | 1.8% of 410,000 active | Potency, µM (highest dose often 46.1 µM), inactives show at the top dose growth rescue (activation), most hits filed as activators; note: potency is the fitted concentration of half-maximal effect; % of control where 0% means no effect; nearly all actives have a fitted effect of over 50% in size
#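 Yeast expressing TDP-43 (pregrown in raffinose, seeded at OD600=0.02 in galactose medium) exposed to compounds 24 hr at 30 deg C. Growth read by BacTiter-Glo luminescence; rescue of toxicity appears as increased signal.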
# An asterisk follows results filed as active; i = inactive; ? = inconclusive; / = not tested or not shown; [ ] = another dose, or the depositor's remark. Unless noted, calls come from the whole dose curve; as a rule, active = well fitted curve in the direction sought with a large enough effect; inconclusive = small, poorly fitted or top-dose-only effect, or another doubt; inactive = no such curve, though single readings can be large; an effect the other way counts as inactive or inconclusive.
SMILES,pAkt inh,aSyn yeast inh,Apoferritin bind,CCT chaperon mod,Mito fusion act,TDP-43 yeast inh
Cc1ccccc1C(=O)Nc1cccc(-c2nnc(SCC(=O)NCc3ccco3)n2C)c1,/,1.6%,/,/,/,/
Cc1ccccc1OCC(=O)NCC(=O)OC(c1ccccc1)c1ccccc1,/,-1.2%,/,/,/,/
Cc1noc(C)c1C(=O)Nc1nc(-c2cccs2)cs1,i,-10.6%,/,1.7,6.5%,?
CCCCc1nnc(NC(=O)Cn2cnc3ccccc3c2=O)s1,i,-0.3%,-2.1%,-1.7,3.6%,7.1%
O=c1[nH]c(=O)n(C(c2ccccc2)(c2ccccc2)c2ccccc2)cc1N(CCO)CCO,i,18.4%,/,-0.8,/,20µM*
O=c1c2ccccc2ncn1CCCSc1ccc(Cl)cc1,i,1.8%,-18.5%,1.7,0.0%,?
C=C1C=C(C(F)F)n2ncc(C(=O)NCc3ccc(OC)cc3)c2N1,/,3.5%,/,/,/,/
CCC1Sc2ccc(S(=O)(=O)Nc3ccc(OC)cc3)cc2NC1=O (stereo not drawn),i,8.1%,-19.7%,-2.4,3.1%,14.8%
O=C1CC(c2ccc(F)cc2)c2cc3c(cc2N1)CCC3 (stereo not drawn),i,?,-17.9%,1.0,11.2µM*,-6.7%
NNC(=O)c1nc(-c2ccccc2)n2c1CCCCC2,i,2.2%,-20.1%,-0.4,-0.3%,-3.5%
Cc1cccc(C)c1N=Nc1c(C)cc(O)cc1C,i,-67.4%,25.1µM*,-9.7,-28.6%,?
CCO/C=C1/C(=O)N(C)C(=O)c2cc(OC)ccc21,i,2.0%,-11.1%,-5.1,-2.2%,12.6µM*
CCc1ccc(-c2ccc(C(=O)O)cc2)nc1,i,5.8%,-12.1%,0.4,-1.2%,35.5µM*
O=C(CSc1nnc2[nH]c(=O)cc(-c3ccccc3)n12)Nc1ccc(OC(F)(F)F)cc1,/,/,-9.9%,/,/,?
Cc1ccc(-c2c(C3C4C=CCCC4(C)C(=O)N3Cc3ccccc3)ccc3ccccc23)cc1 (stereo not drawn),/,/,-9.4%,/,/,/
O=C1C2ON(c3ccccc3)C(c3ccncc3)C2C(=O)N1c1ccc(Br)cc1 (stereo not drawn),i,15.5%,?,-0.7,-2.8%,?
Cc1ccc(S(=O)(=O)NCC(=O)OCc2ccccc2)cc1,i,9.4%,-13.8%,-3.1,8.3%,/
Cc1cc(C)c(NC(=O)Cn2c(=O)n(CC3CCCO3)c(=O)c3ccccc32)c(C)c1 (stereo not drawn),/,/,-4.8%,/,/,?
CN(C)CCCOC(=O)c1ccccc1,i,-0.2%,-12.7%,4.4,-0.2%,-9.8%
COc1ccc(NC(=O)c2cnc[nH]2)cc1,/,/,-6.7%,/,/,-2.1%
COc1ccc(NC(=O)c2cccc3c(-c4cccnc4)coc23)cc1,i,11.5%,/,-4.9,/,10µM*
O=C(COC(=O)c1cccs1)c1ccccc1,-127.0%*,-9.8%,?,-2.4,-3.1%,3.2%
Cc1ccc(Cn2c(SCc3ccc(C(=O)N4CCCCC4)cc3)nc3ccncc32)cc1,/,/,?,/,/,4.5%
O/N=C(\c1ccc(Cl)cc1)c1ncc(C(F)(F)F)cc1Cl,i,-15.6%,?,1.4,8.0%,12.6µM*
O=C1CC(N2CCN(c3ccccc3Cl)CC2)C(=O)N1c1ccc(F)cc1 (stereo not drawn),i,7.3%,-16.0%,-3.2,-13.0%,?
SMILES,pAkt inh,aSyn yeast inh,Apoferritin bind,CCT chaperon mod,Mito fusion act,TDP-43 yeast inh
O=[N+]([O-])c1cc(/C=N/O)ccc1Sc1ccccc1,i,18.5%,?,-1.6,29.0%,3.16µM*
CCN1C(C(=O)c2ccccc2)=C(OC(=O)COc2ccc(C)cc2)c2ccccc2S1(=O)=O,/,/,-3.8%,/,/,?
COc1ccc(CC(=O)NNC(=O)CCC(=O)Nc2cc(C)ccc2C)cc1,i,-5.8%,-7.0%,1.0,1.4%,-1.1%[9.22 µM]
N#CC1(NC(=O)COc2cccnc2[N+](=O)[O-])CCCCC1,i,0.2%,/,-37.7*,-0.6%,17.0%
CCc1ccc(S(=O)(=O)N(C(=O)c2ccncc2)c2ccc3oc(C)c(C(=O)OC)c3c2)cc1,/,/,-20.4%,/,/,20µM*
CCN(CC)c1nn2c(=O)c(C(=O)NCCc3ccc(C)cc3)cnc2s1,/,/,2.4%,/,/,?
O=C(Nc1ccc2c(c1)CCC2)c1ccc(Br)o1,-113.7%*,-14.6%,?,-1.5,4.8%,14.0%
Cc1ccccc1NC(=O)c1cnn(-c2ccccc2)c1C,i,-13.5%,-3.6%,-3.2,-1.1%,12.6µM*
O=C(Cn1ncc2c1-c1ccccc1OC2)Nc1nc2ccccc2s1,i,-8.3%,-13.7%,-1.6,4.5%,14.1µM*
O=C(N/N=C/c1cn(-c2cccs2)nc1-c1ccccc1)c1ccccc1Cl,i,8.2%,2.4%,-2.4,17.8µM*,0.1%
CCOC(=O)Nc1ccc(C(=O)/C=C/c2ccccc2)cc1,i,1.5%,0.5%,0.9,9.7%,14.1µM*
CS(=O)(=O)N1CCN(CC2CC3C=CC2C3)CC1 (stereo not drawn),i,-5.7%,-2.1%,0.2,-0.4%,-12.4%
COc1cc(/C=C/C(=O)c2ccc3c(c2)OCCO3)cc(Br)c1OCC(=O)N(C)C,i,10.7%,-18.8%,0.2,-33.3%,25.1µM*
COc1ccc(C(=O)NCC(=O)OCC(=O)c2ccc3ccccc3c2)cc1,/,4.8%,/,/,/,/
COc1ccc(NC(=O)C2Cc3c(-c4cccc(F)c4)ccnc3O2)cc1 (stereo not drawn),i,?,/,-1.8,/,22.4µM*
O=[N+]([O-])c1ccc(Nc2nccc(Cl)n2)cc1,i,2.9%,/,-1.0,/,5.62µM*
CC(=O)N1c2ccccc2C(=O)C1N1CCN(c2ccccc2F)CC1 (stereo not drawn),/,/,-22.9%,/,/,35.5µM*
CC(C)COc1ccccc1C1CC(=O)Nc2cc3c(cc21)OCO3 (stereo not drawn),/,/,-5.7%,/,/,1.3%
O=C1C2ON(c3ccccc3)C(c3ccccn3)C2C(=O)N1c1ccc(Br)cc1 (stereo not drawn),i,26.1%,-13.5%,3.4,4.9%,12.6µM*
COc1cc(-c2nnc(COc3ccc4ccccc4c3)o2)cc(OC)c1OC,i,6.3%,65.0%,-6.8,11.0%,28.2µM*
Cc1ccc2nc(NC(=O)CSc3nccn3Cc3ccc(Cl)cc3)sc2c1,/,/,4.9%,/,/,11.2µM*
COc1cccc(S(=O)(=O)Nc2noc3ccccc23)c1,i,-0.1%,4.4%,0.3,6.7%,?
